# Data from the supplement of paper PMC12282887.
# ± gives the standard deviation of the averaged measurements.
# System: E. coli BW25113 marRABp lux reporter
# Assay: promoter activity interaction Z-score (Lux/OD deviation from empty-vector control); higher = stronger promoter induction by the compound
# Description: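 E. coli BW25113 (wild type or ΔmarA/ΔsoxS/Δrob) carrying pTU175 luxCDABE promoter reporters was grown in LB in 384-well plates at 37°C with each of 94 compounds at 4 two-fold concentrations, in biological duplicates. Luminescence and OD600 were read every 30 min for 12 h and integrated as AUC over 8 h (0-8 h WT, 1-9 h mutants). Lux AUC was divided by OD AUC; the interaction score is the residual of a Huber robust fit of each promoter against the empty-vector control, then Z-transformed per promoter.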
compound,measurement,setting,value
CC(=O)O[C@H]1C[C@@]2(C)[C@@H](C[C@@H](O)[C@H]3[C@@]4(C)CC[C@@H](O)[C@@H](C)[C@@H]4CC[C@@]32C)/C1=C(\CCC=C(C)C)C(=O)O [Fusidic acid],promoter activity interaction Z-score,"13.5 µg/ml, genetic background: wild type",-0.438 ± 0.029
same,promoter activity interaction Z-score,"13.5 µg/ml, genetic background: ΔmarA",0.0154 ± 0.048
same,promoter activity interaction Z-score,"13.5 µg/ml, genetic background: Δrob",-0.0451 ± 0.073
same,promoter activity interaction Z-score,"13.5 µg/ml, genetic background: ΔsoxS",0.0686 ± 0.1
same,promoter activity interaction Z-score,"26.9 µg/ml, genetic background: wild type",0.0382 ± 0.39
same,promoter activity interaction Z-score,"26.9 µg/ml, genetic background: ΔmarA",0.3 ± 0.31
same,promoter activity interaction Z-score,"26.9 µg/ml, genetic background: Δrob",0.0321 ± 0.089
same,promoter activity interaction Z-score,"26.9 µg/ml, genetic background: ΔsoxS",0.122 ± 0.072
same,promoter activity interaction Z-score,"53.9 µg/ml, genetic background: wild type",0.384 ± 0.077
same,promoter activity interaction Z-score,"53.9 µg/ml, genetic background: ΔmarA",0.457 ± 0.14
same,promoter activity interaction Z-score,"53.9 µg/ml, genetic background: Δrob",0.307 ± 0.22
same,promoter activity interaction Z-score,"53.9 µg/ml, genetic background: ΔsoxS",0.418 ± 0.13
same,promoter activity interaction Z-score,"107.7 µg/ml, genetic background: wild type",0.539 ± 0.64
same,promoter activity interaction Z-score,"107.7 µg/ml, genetic background: ΔmarA",0.236 ± 0.49
same,promoter activity interaction Z-score,"107.7 µg/ml, genetic background: Δrob",0.523 ± 0.97
same,promoter activity interaction Z-score,"107.7 µg/ml, genetic background: ΔsoxS",1.17 ± 0.92
CC(=O)[C@H]1CC[C@H]2[C@@H]3CCC4=CC(=O)CC[C@]4(C)[C@H]3CC[C@]12C [Progesterone],promoter activity interaction Z-score,"19.7 µg/ml, genetic background: wild type",-0.0683 ± 0.075
same,promoter activity interaction Z-score,"19.7 µg/ml, genetic background: ΔmarA",0.0187 ± 0.17
same,promoter activity interaction Z-score,"19.7 µg/ml, genetic background: Δrob",-0.191 ± 0.093
same,promoter activity interaction Z-score,"19.7 µg/ml, genetic background: ΔsoxS",0.0521 ± 0.092
same,promoter activity interaction Z-score,"39.3 µg/ml, genetic background: wild type",-0.275 ± 0.28
same,promoter activity interaction Z-score,"39.3 µg/ml, genetic background: ΔmarA",-0.0815 ± 0.0053
same,promoter activity interaction Z-score,"39.3 µg/ml, genetic background: Δrob",-0.249 ± 0.035
same,promoter activity interaction Z-score,"39.3 µg/ml, genetic background: ΔsoxS",-0.155 ± 0.11
same,promoter activity interaction Z-score,"78.6 µg/ml, genetic background: wild type",-0.102 ± 0.22
same,promoter activity interaction Z-score,"78.6 µg/ml, genetic background: ΔmarA",-0.0516 ± 0.038
same,promoter activity interaction Z-score,"78.6 µg/ml, genetic background: Δrob",-0.252 ± 0.24
same,promoter activity interaction Z-score,"78.6 µg/ml, genetic background: ΔsoxS",-0.3 ± 0.093
same,promoter activity interaction Z-score,"157.2 µg/ml, genetic background: wild type",-0.0485 ± 0.46
same,promoter activity interaction Z-score,"157.2 µg/ml, genetic background: ΔmarA",0.0739 ± 0.13
same,promoter activity interaction Z-score,"157.2 µg/ml, genetic background: Δrob",-0.505 ± 0.15
same,promoter activity interaction Z-score,"157.2 µg/ml, genetic background: ΔsoxS",-0.178 ± 0.15
CC[C@H](C)[C@H](N)C1=N[C@H](C(=O)N[C@@H](CC(C)C)C(=O)N[C@H](CCC(=O)O)C(=O)N[C@H](C(=O)N[C@H]2CCCCNC(=O)[C@H](CC(N)=O)NC(=O)[C@@H](CC(=O)O)NC(=O)[C@H](Cc3cnc[nH]3)NC(=O)[C@@H](Cc3ccccc3)NC(=O)[C@H]([C@@H](C)CC)NC(=O)[C@@H](CCCN)NC2=O)[C@@H](C)CC)CS1 [Bacitracin],promoter activity interaction Z-score,"35.6 µg/ml, genetic background: wild type",0.278 ± 0.2
same,promoter activity interaction Z-score,"35.6 µg/ml, genetic background: ΔmarA",0.153 ± 0.22
same,promoter activity interaction Z-score,"35.6 µg/ml, genetic background: Δrob",-0.0986 ± 0.2
same,promoter activity interaction Z-score,"35.6 µg/ml, genetic background: ΔsoxS",-0.193 ± 0.086
same,promoter activity interaction Z-score,"71.1 µg/ml, genetic background: wild type",-0.0216 ± 0.19
same,promoter activity interaction Z-score,"71.1 µg/ml, genetic background: ΔmarA",-0.262 ± 0.16
same,promoter activity interaction Z-score,"71.1 µg/ml, genetic background: Δrob",-0.251 ± 0.062
same,promoter activity interaction Z-score,"71.1 µg/ml, genetic background: ΔsoxS",-0.169 ± 0.029
same,promoter activity interaction Z-score,"142.3 µg/ml, genetic background: wild type",-0.588 ± 0.2
same,promoter activity interaction Z-score,"142.3 µg/ml, genetic background: ΔmarA",-0.5787 ± 0.0025
same,promoter activity interaction Z-score,"142.3 µg/ml, genetic background: Δrob",-0.542 ± 0.048
same,promoter activity interaction Z-score,"142.3 µg/ml, genetic background: ΔsoxS",-0.36 ± 0.085
same,promoter activity interaction Z-score,"284.5 µg/ml, genetic background: wild type",0.158 ± 0.24
same,promoter activity interaction Z-score,"284.5 µg/ml, genetic background: ΔmarA",0.0811 ± 0.011
same,promoter activity interaction Z-score,"284.5 µg/ml, genetic background: Δrob",-0.159 ± 0.29
same,promoter activity interaction Z-score,"284.5 µg/ml, genetic background: ΔsoxS",0.576 ± 0.23
